Among all 52,000 compounds or so, about 1,700 (3.3%) were called active. Cut-off read from the data, not from the text of the source: active = survival mostly below about 52% (no sharp cut-off); inactive = mostly above about 56%. Many of the other results were omitted from the sample, so actives are more common in it than they were.

For this test, the system named is Wild type. Kind of test: growth inhibition of S. aureus wild type versus tarO mutant, primary screen, teichoic acid synthesis inhibitors, RN4220, OD600 (AID 463173). As to conditions: S. aureus RN4220 wild type/DeltatarO growth, OD600, 18 h, stronger effect = lower value, screened at 18.75 µg/mL (by protocol).
As for `COc1cc([N+](=O)[O-])ccc1NC(=O)N1CCN(c2cc(-c3noc(C)n3)ccc2C)CC1`, the survival was 78% (inactive).
Next, `Cc1ccccc1NC(=O)c1c(NC(=O)c2ccccc2F)sc2c1CCC(C)C2` (stereo not given): 82% (inactive).
Take `COc1cccc(OCc2nc3ccccc3n2CCOc2cccc(C)c2)c1`: the survival is 73% (inactive).
Regarding `Cc1ccc2c(c1)-c1c(cnc3cc(-c4ccc(Cl)cc4)nn13)CO2`, the survival was 61% (inactive).
Take `COc1ccccc1Nc1nc2ccc(Cl)cc2nc1-n1nc(C)cc1C`: the survival was 138% (inactive).
`COCCn1c(SCC(=O)Nc2sc(C)c(C)c2C#N)nnc1C(C)C`: the survival is 103% (inactive).
In the case of `Cc1ccc(CNC(=O)c2c(Nc3ccccc3C)sc(C(=O)c3ccc(F)cc3)c2N)cc1`, the survival was -3% (active).
The result for `CC(=O)Nc1ccccc1-c1nc2cc(C#N)c(C#N)cc2[nH]c1=O` reads 108% (inactive).
For `COc1ccc(C2Nc3ccccc3-n3c(-c4ccccc4)c4c(=O)n(C)c(=O)n(C)c4c32)cc1` (stereo not given), the survival was -3% (active).
Next, `CC(=O)Nc1ccc(S(=O)(=O)NCCc2cn3ccsc3n2)cc1`: 72% (inactive); `CC(C)c1ccc2oc(-c3ccc(Cl)c(NC(=O)c4cccs4)c3)nc2c1`: 2% (active).
Next, `COc1ccc(S(=O)(=O)c2cn(C)c3ccc(C)cc3c2=O)cc1`: 82% (inactive); `COc1cccc(C(=O)NC2CCCC2)c1`: 103% (inactive).
Regarding `CCc1cccc(NC(=O)Cn2c(=O)n(CCc3ccc(OC)c(OC)c3)c(=O)c3ccccc32)c1`, the survival was 124% (inactive).
Turning to `Cc1nc(SCc2cccc(Cl)c2)nc2c1CCCC2`, the survival was -8% (active).
As to `Cc1ccc(OCC(=O)Nc2ccc3nc(SCCOc4ccccc4)sc3c2)cc1`, the survival is 99% (inactive).
Next, `Cc1ccccc1NS(=O)(=O)c1ccc2[nH]cc(C(=O)N3CCCC3)c(=O)c2c1`: 99% (inactive); `CC(=O)c1ccc(N2CCN(C(=O)CCn3cnc4onc(-c5ccc(F)cc5)c4c3=O)CC2)cc1`: -6% (active).
As for `CSc1ncc(C(=O)N2CCN(c3cccc(C(F)(F)F)c3)CC2)c(C)n1`, the survival was 73% (inactive).
As for `O=C(CSc1nc2ncccc2o1)Nc1cccc(C(F)(F)F)c1`, the survival was -3% (active).
On to `CCOC(=O)c1cc(-c2ccccc2)n(CC(=O)NC2CCC(C)CC2)c1C` (stereo not given), for which the survival is 81% (inactive).
On to `O=c1c2c([nH]n1-c1ccccc1)CCCC2`, for which the survival was 123% (inactive).
For `Fc1ccc(Nc2nc3nonc3nc2Nc2cccc(C(F)(F)F)c2)cc1`, the survival is -1% (active).
For `COc1ccc(CCNC(=O)C(=O)NCC(c2cccs2)S(=O)(=O)c2ccc(F)cc2)cc1` (stereo not given), the survival is 73% (inactive).
For the molecule `CCc1nn2c(=O)cc(COC(=O)C(CC)c3ccccc3)nc2s1` (stereo not given), the survival was 73% (inactive).
As for `CCOc1ccc(CCNC(=O)C2CCN(c3ncnc4c3nc3n4CCCCC3)CC2)cc1`, the survival is 119% (inactive).
On to `COc1ccc2cc(C(=O)NCc3ccc4c(c3)CCN4C(=O)c3ccc(F)cc3)[nH]c2c1`, for which the survival is 68% (inactive).
The result for `COc1ccc(OCCn2c(NC(=O)c3ccc(OC)cc3)nc3ccccc32)cc1` reads -13% (active).
On to `COc1ccccc1OCCCn1c(C2CC(=O)N(c3ccccc3Cl)C2)nc2ccccc21` (stereo not given), for which the survival is 93% (inactive).
In the case of `Cc1cc(C)cc(NC(=O)CN2C(=O)CSc3ccc(S(=O)(=O)N4CCCC4)cc32)c1`, the survival is 88% (inactive).
As for `CCc1ccc(Cn2c(CNS(=O)(=O)c3ccc([N+](=O)[O-])cc3)nc3cccnc32)cc1`, the survival was 0% (active).
With `Cc1ccc(CN2C(=O)CN(C3CCCCCC3)C(=O)C2c2ccc(F)cc2)cc1` (stereo not given), the survival was 1% (active).
Next, `CCOC(=O)c1cccc(NC(=O)CCc2c(C)nn(-c3ccc(N4CCCCC4)nn3)c2C)c1`: 95% (inactive).
For `COC(=O)c1ccccc1NC(=O)c1nc(-c2ccc(C)cc2)n2c1CCCCC2`, the survival is 86% (inactive).
Consider `Cc1cccc(C(=O)Nc2cccc(OCc3cc(=O)n4cccc(C)c4n3)c2)c1`, for which the survival was 76% (inactive).
As for `Cc1ccc(-c2nc3cc(C(C)C)ccc3o2)cc1NC(=O)c1cc2ccccc2o1`, the survival was 11% (active).
On to `CCOC(=O)c1ccccc1NC(=O)CSc1ncc(CO)n1Cc1ccc(C)cc1`, for which the survival is 90% (inactive).
Next, `COc1ccccc1CNC(=O)CSc1ncc2c(n1)-c1cc(Cl)ccc1N(Cc1ccccc1)S2(=O)=O`: 73% (inactive).
In the case of `COc1ccc(-c2cccc(NS(=O)(=O)c3cc(C(F)(F)F)ccc3Cl)c2)nn1`, the survival is 59% (inactive).
For the molecule `Cc1c(Cl)cccc1NC(=O)Cn1cnc2nc3c(cc2c1=O)CCCC3`, the survival was 131% (inactive).
For `CCOC(=O)c1cc2oc(C)cc2n1CCCN1C(=O)c2ccccc2C1=O`, the survival was -1% (active).
As to `COc1ccc(CNC(=O)c2cc3sccc3n2Cc2ccc(C)cc2)cc1`, the survival was 91% (inactive).
Consider `Cc1cccc(NC(=O)CN2C(=O)COc3ccc(S(=O)(=O)Nc4ccccc4)cc32)c1C`, for which the survival is 123% (inactive).
As for `CCCCC(=O)OC1=C(C(=O)c2ccccc2)N(CC)S(=O)(=O)c2ccccc21`, the survival is 71% (inactive).
Regarding `Cc1ccsc1CN(Cc1ccco1)C(=O)c1ccc(Cl)cc1`, the survival was 65% (inactive).
As to `COc1ccccc1N1CCN(c2ncnc3c2cnn3-c2cc(Cl)ccc2C)CC1`, the survival was 136% (inactive).
In the case of `COC(=O)c1cc2c(cc1NC(=O)c1cnn(-c3ccccc3)c1-n1cccc1)OCO2`, the survival is 80% (inactive).
As for `Cc1cc(-c2nc3ncccc3o2)ccc1NC(=O)COc1ccc(C(C)(C)C)cc1`, the survival is 26% (active).
With `CCOC(=O)c1c(Nc2cccc(O)c2)nnc(-c2ccccc2)c1-c1ccccc1`, the survival was 44% (inactive).
`CCOC(=O)c1nc(Nc2ccc(OC)cc2)c2ccccc2n1`: the survival is 143% (inactive).
Consider `Cc1cc(=O)n(Cc2ccccc2)c2c1c(C)nn2-c1ccccc1`, for which the survival is 72% (inactive).
Regarding `O=C(NCC(c1cccs1)S(=O)(=O)c1cccs1)c1c(F)cccc1F` (stereo not given), the survival was 71% (inactive).
Regarding `COc1cccc(-c2cc(C(=O)N3CCN(c4ccc(F)cc4)CC3)no2)c1`, the survival was 78% (inactive).
`CCN(CC)CCCNC(=O)c1c(C)oc2ncn(CC(C)C)c(=O)c12`: the survival is 81% (inactive).
With `Cc1[nH]n2c(=O)cc(-c3ccccc3Cl)nc2c1-c1ccccc1`, the survival is -13% (active).
Consider `COc1cccc(NC(=O)C2CCCN(c3ncnc4onc(C)c34)C2)c1` (stereo not given), for which the survival was 72% (inactive).
The result for `Cc1nc2ccccn2c(=O)c1NC(=O)c1ccccc1Cl` reads 129% (inactive); that for `CCCN1CCN(CCCNC(=O)c2cc3c(s2)-c2ccccc2OC3)CC1`, 83% (inactive); that for `Cc1nc(SCC(=O)Nc2nsc(-c3ccc(C(C)(C)C)cc3)n2)c2c3c(sc2n1)CCCC3`, 92% (inactive).
Next, `O=c1c2ccccc2n(Cc2ccccc2F)c(=O)n1-c1cccc(F)c1`: 75% (inactive); `Cc1ccc(C(=O)NCc2nnnn2-c2ccc(C)c(C)c2)cc1`: 82% (inactive); `CC(C)CCn1c(/C=C/c2ccccc2)nc2ccccc21`: -1% (active).
The result for `CCCc1cc(=O)[nH]c(SCc2nc(-c3ccccc3)no2)n1` reads -2% (active); that for `Cc1csc2nc(COC(=O)c3ccc(F)cc3)cc(=O)n12`, 81% (inactive).
Consider `CCOC(=O)c1c(C)[nH]c(C)c1S(=O)(=O)N(C)CC(=O)Nc1ccc(C)c(N(C)C)c1`, for which the survival was 73% (inactive).

(Values after PubChem BioAssay AID463173 (ICCB-Longwood Screening Facility, Harvard Medical School, 2010).)
